Calls of active or inactive are those of the source. The calls were made as follows: active = hit-call score of the fitted dose curve at least 0.9, where 1 is the maximum; inactive = score below 0.9.
How the values were obtained:
[1] = APR_HepG2_CellCycleArrest_1hr: Apredica 1-hour HepG2 Assay for Cell Cycle Arrest (AID 2282666); details: high-content imaging, actives raise or lower the signal
In short: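 Cell cycle arrest scored from nuclear DNA content (Hoechst 33342) using high-content imaging of fixed HepG2 cells after 1 h treatment across 0.39–200 uM, in duplicate. Gain or loss fitted relative to 0.5% DMSO.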

[2] = APR_HepG2_CellLoss_1hr: Apredica 1-hour HepG2 Assay for Cell Loss (AID 2282668); details: high-content imaging;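 also: curves fitted both ways against DMSO so gain or loss of cells counts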
In short: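 Cell number comes from high-content imaging of Hoechst-labelled nuclei in fixed HepG2 cells. Cells were exposed for 1 h to ten concentrations from 0.39 to 200 uM in 0.5% DMSO. Gain or loss was fitted against DMSO controls.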

[3] = APR_HepG2_NuclearSize_1hr: Apredica 1-hour HepG2 Assay for Nuclear Size (AID 2282670); details: high-content imaging, actives raise or lower the signal
In short: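 Nuclear size measured by high-content imaging of Hoechst 33342 nuclear stain after formaldehyde fixation; human HepG2 line exposed 1 hr to compounds at 0.39–200 uM in 0.5% DMSO, with bidirectional curve fitting relative to DMSO.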

[4] = APR_HepG2_MitoticArrest_1hr: Apredica 1-hour HepG2 Assay for Mitotic Arrest (AID 2282672); details: high-content imaging, actives raise or lower the signal
In short: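 Ten-point concentration series (0.39 to 200 uM, duplicates, 0.5% v/v DMSO) applied to human HepG2 liver cells for 1 hr. High-content imaging of phospho-histone H3 and Hoechst-stained nuclei after fixation and permeabilization; DMSO-normalised bidirectional fit.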

[5] = APR_HepG2_P-H2AX_1hr: Apredica 1-hour HepG2 Assay for H2AX Phosphorylation (AID 2282673); details: high-content imaging, actives raise or lower the signal
In short: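 Phospho-H2A.x immunofluorescence (1:200, FITC secondary) plus Hoechst nuclear stain, quantified by high-content imaging in HepG2 after 1 hr compound exposure. Ten concentrations, 0.39 to 200 uM, in duplicate with 0.5% DMSO; fit both directions against DMSO.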

[6] = APR_HepG2_CellCycleArrest_24hr: Apredica 24-hour HepG2 Assay for Cell Cycle Arrest (AID 2282905); details: imaging, actives raise or lower the signal;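 also: cell cycle arrest scored as ratio of 2N to 4N nuclear DNA content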
In short: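 Compounds (0.39 to 200 uM, final DMSO 0.5% v/v) are applied to HepG2 cells for 24 hours; cells are then fixed, permeabilized and nuclei labeled with Hoechst 33342. Automated imaging measures DNA content, and activity is fitted in both directions against DMSO.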

[7] = APR_HepG2_MicrotubuleCSK_1hr: Apredica 1-hour HepG2 Assay for Microtubule CSK Stabilty (AID 2282669); details: HepG2 microtubule cytoskeleton imaging, actives raise or lower the signal
In short: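 Alpha-tubulin immunofluorescence, imaged by automated high-content microscopy with Hoechst nuclear segmentation, measured cytoskeletal change after 1 h dosing of HepG2 at 0.39–200 uM in 0.5% DMSO. Activity fitted in both directions relative to DMSO.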

[8] = APR_HepG2_MitoMass_1hr: Apredica 1-hour HepG2 Assay for Mitochondrial Mass (AID 2282674); details: high-content imaging, actives raise or lower the signal
In short: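 Mitochondrial mass is taken from MitoTracker Red CMXRos (250 nM, 30 min, pre-fixation) fluorescence imaged at 20x in HepG2 cells. Exposure lasted 1 hr across ten concentrations, 0.39 to 200 uM, 0.5% DMSO; DMSO baseline, bidirectional fitting.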

[9] = APR_HepG2_p53Act_1hr: Apredica 1-hour HepG2 Assay for p53 Activation (AID 2282671); details: high-content imaging, actives raise or lower the signal
In short: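 After 1 h exposure (0.39–200 uM, 0.5% DMSO final, duplicates), fixed HepG2 cells were labelled with anti-p53 antibody plus Hoechst nuclear stain. Fluorescence quantified by automated 20x imaging; changes fitted in both directions against DMSO.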

[10] = APR_HepG2_MitoMembPot_1hr: Apredica 1-hour HepG2 Assay for Mitochondrial Membrane Potential (AID 2282675); details: imaging, actives raise or lower the signal
In short: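 Mitochondrial membrane potential read as MitoTracker Red CMXRos intensity by automated imaging of fixed HepG2 cells. Dye at 250 nM for 30 min pre-fixation; compounds 0.39 to 200 uM for 1 hour, duplicate wells, 0.5% DMSO.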

Measured: AC50

COc1cccc(C(=O)NN(C(=O)c2cc(C)cc(C)c2)C(C)(C)C)c1C
inactive: [1] | [2] | [3] | [4] | [5] | [6]

CCOP(=S)(OCC)OC(Cl)C(Cl)(Cl)Cl (configuration not stated)
not listed: [9] | [10]
inactive: all other assays above

CCCCOC(=O)[C@@H](C)Oc1ccc(Oc2ccc(C#N)cc2F)cc1
active: [6] 96.9 µM
inactive: [1] | [3] | [4] | [5] | [8]

CC(COc1ccc(Oc2ccccc2)cc1)Oc1ccccn1 (configuration not stated)
active: [10] 66.9 µM | [6] 77 µM
not listed: [5] | [7]
inactive: all other assays above

CCC(CC)Nc1c([N+](=O)[O-])cc(C)c(C)c1[N+](=O)[O-]
not listed: [2] | [5] | [10]
inactive: all other assays above

CN1COCN(Cc2cnc(Cl)s2)C1=N[N+](=O)[O-]
not listed: [5] | [9]
inactive: all other assays above

CNc1cnn(-c2cccc(C(F)(F)F)c2)c(=O)c1Cl
inactive: [1] | [3] | [4] | [6]

CCc1cccc(C)c1N(C(=O)CCl)C(C)COC (configuration not stated)
not listed: [1] | [10]
inactive: all other assays above

CC(=NC#N)N(C)Cc1ccc(Cl)nc1
inactive: [1] | [3] | [9] | [4] | [6]

CC(C1CC1)C(O)(Cn1cncn1)c1ccc(Cl)cc1 (configuration not stated)
inactive: [1] | [3] | [4] | [6]

CN(C)C(=O)Nc1cccc(C(F)(F)F)c1
not listed: [2] | [7] | [8]
inactive: all other assays above

CON=C(C(=O)OC)c1ccccc1CON=C(C)c1cccc(C(F)(F)F)c1
not listed: [7] | [9] | [10]
inactive: all other assays above

FC(F)C(F)(F)OCC(Cn1cncn1)c1ccc(Cl)cc1Cl (configuration not stated)
not listed: [8] | [9]
inactive: all other assays above

Nc1nc(N)nc(NC2CC2)n1
not listed: [7] | [9]
inactive: all other assays above

COP(=O)(OC)C(O)C(Cl)(Cl)Cl (configuration not stated)
active: [6] 164 µM
inactive: [1] | [3] | [4]

CCCOCC(=Nc1ccc(Cl)cc1C(F)(F)F)n1ccnc1
not listed: [1] | [5] | [8]
inactive: all other assays above

CCC(=O)Nc1ccc(Cl)c(Cl)c1
active: [6] 79.3 µM
not listed: [1] | [8] | [9]
inactive: all other assays above

Nc1c(Cl)cc([N+](=O)[O-])cc1Cl
inactive: [1] | [7] | [3] | [4] | [6]

CNC(=O)Oc1cccc2c1OC(C)(C)O2
active: [6] 127 µM
not listed: [8] | [9] | [10]
inactive: all other assays above

C#CC(C)(C)NC(=O)c1cc(Cl)cc(Cl)c1
inactive: [1] | [7] | [3] | [4] | [10] | [6]

S=C1NCCN1
not listed: [5] | [9] | [10]
inactive: all other assays above

C#CCC1=C(C)C(OC(=O)C2C(C=C(C)C)C2(C)C)CC1=O (configuration not stated)
active: [6] 151 µM
not listed: [1] | [5] | [8]
inactive: all other assays above

COc1ccc(C(=CC(=O)N2CCOCC2)c2ccc(Cl)cc2)cc1OC
not listed: [2] | [5] | [7]
inactive: all other assays above

CC(C)N(C(=O)SCC(Cl)=C(Cl)Cl)C(C)C
not listed: [5] | [7] | [9]
inactive: all other assays above

CCOP(=O)(NC(C)C)Oc1ccc(SC)c(C)c1 (configuration not stated)
not listed: [2] | [7] | [10]
inactive: all other assays above

CC[C@H](C)[C@H]1O[C@]2(C=C[C@@H]1C)C[C@@H]1C[C@@H](C/C=C(\C)[C@@H](O[C@H]3C[C@H](OC)[C@@H](O[C@H]4C[C@H](OC)[C@@H](NC)[C@H](C)O4)[C@H](C)O3)[C@@H](C)/C=C/C=C3\CO[C@@H]4[C@H](O)C(C)=C[C@@H](C(=O)O1)[C@]34O)O2
inactive: [1] | [7] | [3] | [4] | [6]

CCCCOC(=O)c1ccccc1C(=O)O
not listed: [8] | [9]
inactive: all other assays above

CCc1cnc(C2=NC(C)(C(C)C)C(=O)N2)c(C(=O)O)c1 (configuration not stated)
inactive: [1] | [3] | [4] | [8] | [10] | [6]

COc1cc(OC)nc(Sc2cccc(Cl)c2C(=O)O)n1
inactive: [1] | [3] | [4] | [5] | [10] | [6]

O=c1ccc(=O)[nH][nH]1
not listed: [8] | [10]
inactive: all other assays above

CCCSP(=O)(OCC)Oc1ccc(Br)cc1Cl (configuration not stated)
inactive: [1] | [3] | [4] | [6]

CC(C)=CC1C(C(=O)OCN2C(=O)C3=C(CCCC3)C2=O)C1(C)C (configuration not stated)
inactive: [1] | [3] | [4] | [10] | [6]

From PubChem BioAssay (EPA / NIEHS)
